Test results taken from PubChem BioAssay (NCATS).
“And” between values parts separate entries of the source, which are not always exact repeats. Identical values can stand only once. Results filed as inconclusive are left out. The source made the active and inactive calls. Unless noted, the call rests on the fitted dose curve; in most records, active means well fitted curve in the direction sought with a large enough effect; inconclusive means small, poorly fitted or top-dose-only effect, or another doubt; inactive means no such curve, though single readings can be large; an effect the other way counts as inactive or inconclusive.

Experiments:
[1] = qHTS Screen of the MIPE 4.0 Collection Against Ewings Sarcoma (TC32) (AID 1259256); further: nearly all actives have a fitted effect of over 45% in size; further: potency means the concentration at half of the fitted maximal effect
How it was run: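 Compound titrations go onto adherent log-phase cells 4 h after seeding, incubate 48 h at 37C, then CellTiter-Glo luminescence reports viability relative to DMSO and cell-free controls.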

[2] = qHTS assay to identify small molecule inhibitors of chordoma cells - UCH-1 (AID 1259355); further: nearly all actives have a fitted effect of over 55% in size; further: potency means the concentration at half of the fitted maximal effect; series mostly up to about 46 µM
How it was run: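 A 48hr growth-inhibition format: each drug tested at 15 concentrations together with added auranofin, camptothecin, doxorubicin, rubitecan and topotecan, with cell viability quantified as CellTiter-Glo luminescence.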

[3] = qHTS assay to identify small molecule inhibitors of chordoma cells - UCH-2 (AID 1259356); further: series mostly up to about 46 µM; on the % scale 0 is the no-effect control and ±100 the full control effect
[4] = P-glycoprotein substrates identified in KB-3-1 adenocarcinoma cell line, qHTS therapeutic library screen (AID 1346986); further: nearly all actives have a fitted effect of over 60% in size
How it was run: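 Using luminescence to quantify ATP, parental and P-gp-overexpressing KB cells were compared after 72 h compound titration. KB-8-5-11 was also run with the P-gp inhibitor tariquidar.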

[5] = P-glycoprotein substrates identified in KB-8-5-11 adenocarcinoma cell line, qHTS therapeutic library screen (AID 1346987); further: nearly all actives have a fitted effect of over 65% in size; further: potency means the concentration at half of the fitted maximal effect
How it was run: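 In this qHTS, P-gp-rich KB-8-5-11 cells received library compounds across a concentration range. Viability was quantified by luminescence after 72 h at 37 degree C.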

[6] = Natriuretic polypeptide receptor (hNpr1) antagonism - Pilot counterscreen GloSensor control cell line (AID 1347045; calls by dose curve; further: series mostly up to about 38 µM; on the % scale 0 is the no-effect control and ±100 the full control effect)
How it was run: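 HEK293 cGMP-sensor cells; 2% GloSensor reagent 2 h RT; LOPAC compounds in 1:5 titrations 30-50 min; 50 uM SNP 20 min; luminescence pre-read and post-read.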

[7] = target: Atrial natriuretic peptide receptor 1 (Homo sapiens) (UniProt P16066); experiment: Natriuretic polypeptide receptor (hNpr1) antagonism - Pilot screen (AID 1347049; calls by dose curve;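 further: HEK293 cells with hNpr1 and GloSensor cGMP luciferase stimulated by 0.1 nM hNppA; agonist-evoked cGMP luminescence read 20 min after hNppA addition; series mostly up to about 58 µM; on the % scale 0 is the no-effect control and ±100 the full control effect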)
How it was run: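 Cells expressing receptor plus cGMP biosensor are seeded and incubated overnight at 37C, then loaded with GloSensor reagent (2% final) at room temperature for 2 h. Library compounds go on for 30 min. A pre-read precedes agonist (hNppA, 0.1 nM final) and a 20-min readout.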

[8] = target: Atrial natriuretic peptide receptor 2 (Homo sapiens) (UniProt P20594); experiment: Natriuretic polypeptide receptor (hNpr2) antagonism - Pilot subtype selectivity assay (AID 1347050; calls by dose curve; further: potency means the concentration at half of the fitted maximal effect)
How it was run: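 Read-out: GloSensor luminescence (CCD imager), baseline vs post-stimulation. HEK293 cells expressing hNpr2; compounds pre-incubated 30-50 min at ambient temperature; hNppC 1 nM final, 20 min.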

[9] = NS1 protein of Zika virus - qHTS assay to identify small molecule inhibitors in human HEK 293 cells (AID 1347053);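 further: series mostly up to about 46 µM; plate controls were infected untreated cells for no effect and uninfected cells for full effect; nearly all actives have a fitted effect of over 55% in size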
How it was run: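 Readout was TR-FRET using paired anti-NS1 antibodies after 24 h infection of HEK 293 cells with ZIKV MR766 (MOI = 0.5). Compound preceded virus by 1 h; reduced signal reflects lower NS1 expression.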

[10] = target: T1, Tyrosine-protein phosphatase non-receptor type substrate 1 (Homo sapiens) + Leukocyte surface antigen CD47 (Homo sapiens) (UniProt P78324+Q08722); experiment: CD47-SIRPalpha protein protein interaction - HTRF assay qHTS validation (AID 1347058; active means well fitted curve in the direction sought with a large enough effect in the signal ratio, not every such curve was filed as active; the % refers to the signal ratio; further: series mostly up to about 38 µM; 0% is about no effect)
How it was run: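 Soluble extracellular domains (6His-CD47, Avi-tag-biotinylated SIRPalpha) in PBS pH 7.4 with 0.05% IGEPAL CA-630. Compounds were preincubated 30 min at RT with CD47 and anti-His-Eu, then SIRPalpha and SAV-XL665 were added. TR-FRET 665/615 ratio.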

[11] = target: T1, Tyrosine-protein phosphatase non-receptor type substrate 1 (Homo sapiens) + Leukocyte surface antigen CD47 (Homo sapiens); experiment: CD47-SIRPalpha protein protein interaction - Alpha assay qHTS validation (AID 1347059);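 further: bead proximity luminescence from CD47 binding SIRPalpha after compound preincubation with SIRPalpha; on the % scale 0 is the no-effect control and ±100 the full control effect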
How it was run: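 In PBS (pH 7.4) with 0.05% IGEPAL CA-630, compound is preincubated with biotin-Avi-SIRPalpha ectodomain before His-CD47 ectodomain and affinity beads are added. Light-protected room-temperature incubations; AlphaScreen readout.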

[12] = qHTS of pediatric cancer cell lines to identify multiple opportunities for drug repurposing: Primary screen for TC32 cells (AID 1347089); further: nearly all actives have a fitted effect of over 60% in size; further: potency means the concentration at half of the fitted maximal effect
How it was run: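 In the primary qHTS, MIPE compounds were tested at 11 concentrations (0.78 nM to 46 µM) and NPC compounds at 8 (0.59 nM to 46 µM) on TC32 cells for 48 h. CellTiter-Glo luminescence gave viability.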

[13] = qHTS of pediatric cancer cell lines to identify multiple opportunities for drug repurposing: Primary screen for DAOY cells (AID 1347090); further: nearly all actives have a fitted effect of over 55% in size; further: potency means the concentration at half of the fitted maximal effect
How it was run: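 Eight- or eleven-point concentration series, 48 h treatment at 37 degrees C in growth media; readout CellTiter-Glo luminescence. Potency and efficacy were taken from the concentration-response curves.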

[14] = Identifying Small Molecule Inhibitors of Pancreatic Cancer Stem Cells (SN12C, Adherent) (AID 1259358);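 further: cell survival measured after 48 h of compound exposure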; further: potency means the concentration at half of the fitted maximal effect
How it was run: (§1)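 Viability is scored by CellTiter-Glo luminescence 48 h after dosing, expressed as percent activity against vehicle and no-cell references. Spheroid formats rely on cells cultured 14 days in stem cell media beforehand.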

[15] = Identifying Small Molecule Inhibitors of Pancreatic Cancer Stem Cells (SN12C, Spheroid) (AID 1259360); conditions: Potency: SN12C spheroid viability; further: potency means the concentration at half of the fitted maximal effect
How it was run: (§2)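 Adherent (2D) versus sphere (3D) formats; spheres generated 14 d in SCM beforehand. Compound transferred by pin tool after 4 h, 48 h incubation, CellTiter-Glo endpoint.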

[16] = Identifying Small Molecule Inhibitors of Pancreatic Cancer Stem Cells (A278, Adherent) (AID 1259361);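 further: viability read after 48 h compound exposure; nearly all actives have a fitted effect of over 35% in size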
How it was run: as §1

[17] = Identifying Small Molecule Inhibitors of Pancreatic Cancer Stem Cells (Panc1, Adherent) (AID 1259362); conditions: Potency: viability;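 further: compound exposure lasted 48 h before the viability read; plate controls were DMSO-treated cells for no effect and cell-free media wells for full effect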
How it was run: as §2

[18] = target: Parathyroid hormone/parathyroid hormone-related peptide receptor (Homo sapiens) (UniProt Q03431); experiment: qHTS for PTHR1 Agonists: Optimization Screen against the NCGC LOPAC library (AID 1347079);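 further: GloSensor cAMP luminescence in HEK-293 GP2 cells expressing human PTHR1 with IBMX; 0% is about no effect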
How it was run: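 Signal increase flags agonism. GP2 cells, derived from HEK-293, express human PTHR1 and a GloSensor cAMP construct.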

[19] = target: T1, Tyrosine-protein phosphatase non-receptor type substrate 1 (Homo sapiens) + Leukocyte surface antigen CD47 (Homo sapiens); experiment: CD47-SIRPalpha protein protein interaction - LANCE assay qHTS validation (AID 1347057; active means well fitted curve in the direction sought with a large enough effect in the signal ratio, with a control signal flat, not every such curve was filed as active; the % refers to the signal ratio; further: series mostly up to about 38 µM; 0% is about no effect)
How it was run: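 Inhibition of soluble CD47/SIRPalpha ectodomain association by titrated compounds, measured as 665/615 nm time-resolved FRET ratio after sequential 30 min room-temperature incubations.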

Atrial natriuretic peptide receptor 2 (Homo sapiens), sequence (P20594 whole entry, looked up): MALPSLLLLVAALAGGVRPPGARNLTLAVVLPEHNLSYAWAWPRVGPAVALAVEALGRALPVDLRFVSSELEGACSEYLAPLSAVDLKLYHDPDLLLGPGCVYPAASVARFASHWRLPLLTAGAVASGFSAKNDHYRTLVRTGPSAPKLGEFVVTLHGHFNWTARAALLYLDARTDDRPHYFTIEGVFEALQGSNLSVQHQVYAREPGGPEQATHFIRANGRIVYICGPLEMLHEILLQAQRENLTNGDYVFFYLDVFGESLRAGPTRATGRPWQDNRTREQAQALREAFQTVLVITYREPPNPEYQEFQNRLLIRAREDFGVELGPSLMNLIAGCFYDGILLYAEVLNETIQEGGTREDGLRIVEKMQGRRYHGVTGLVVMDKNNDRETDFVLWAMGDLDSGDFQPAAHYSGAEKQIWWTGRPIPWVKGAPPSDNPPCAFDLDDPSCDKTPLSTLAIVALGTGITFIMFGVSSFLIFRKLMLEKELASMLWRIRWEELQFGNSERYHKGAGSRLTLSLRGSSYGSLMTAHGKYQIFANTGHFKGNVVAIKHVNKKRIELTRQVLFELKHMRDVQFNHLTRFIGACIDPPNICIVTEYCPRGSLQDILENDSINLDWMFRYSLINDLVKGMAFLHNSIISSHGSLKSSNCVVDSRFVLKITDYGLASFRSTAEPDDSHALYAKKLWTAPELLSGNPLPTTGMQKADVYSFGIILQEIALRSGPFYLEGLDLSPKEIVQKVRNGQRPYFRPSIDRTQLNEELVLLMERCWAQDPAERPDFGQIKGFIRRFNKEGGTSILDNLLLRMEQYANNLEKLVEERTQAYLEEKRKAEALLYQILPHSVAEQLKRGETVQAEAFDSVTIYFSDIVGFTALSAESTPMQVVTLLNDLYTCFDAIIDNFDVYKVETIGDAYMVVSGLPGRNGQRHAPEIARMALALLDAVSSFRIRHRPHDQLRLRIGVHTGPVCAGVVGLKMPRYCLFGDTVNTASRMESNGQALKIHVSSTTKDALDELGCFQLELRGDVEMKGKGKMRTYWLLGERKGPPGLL
Atrial natriuretic peptide receptor 1 (Homo sapiens), sequence (P16066 whole entry, looked up): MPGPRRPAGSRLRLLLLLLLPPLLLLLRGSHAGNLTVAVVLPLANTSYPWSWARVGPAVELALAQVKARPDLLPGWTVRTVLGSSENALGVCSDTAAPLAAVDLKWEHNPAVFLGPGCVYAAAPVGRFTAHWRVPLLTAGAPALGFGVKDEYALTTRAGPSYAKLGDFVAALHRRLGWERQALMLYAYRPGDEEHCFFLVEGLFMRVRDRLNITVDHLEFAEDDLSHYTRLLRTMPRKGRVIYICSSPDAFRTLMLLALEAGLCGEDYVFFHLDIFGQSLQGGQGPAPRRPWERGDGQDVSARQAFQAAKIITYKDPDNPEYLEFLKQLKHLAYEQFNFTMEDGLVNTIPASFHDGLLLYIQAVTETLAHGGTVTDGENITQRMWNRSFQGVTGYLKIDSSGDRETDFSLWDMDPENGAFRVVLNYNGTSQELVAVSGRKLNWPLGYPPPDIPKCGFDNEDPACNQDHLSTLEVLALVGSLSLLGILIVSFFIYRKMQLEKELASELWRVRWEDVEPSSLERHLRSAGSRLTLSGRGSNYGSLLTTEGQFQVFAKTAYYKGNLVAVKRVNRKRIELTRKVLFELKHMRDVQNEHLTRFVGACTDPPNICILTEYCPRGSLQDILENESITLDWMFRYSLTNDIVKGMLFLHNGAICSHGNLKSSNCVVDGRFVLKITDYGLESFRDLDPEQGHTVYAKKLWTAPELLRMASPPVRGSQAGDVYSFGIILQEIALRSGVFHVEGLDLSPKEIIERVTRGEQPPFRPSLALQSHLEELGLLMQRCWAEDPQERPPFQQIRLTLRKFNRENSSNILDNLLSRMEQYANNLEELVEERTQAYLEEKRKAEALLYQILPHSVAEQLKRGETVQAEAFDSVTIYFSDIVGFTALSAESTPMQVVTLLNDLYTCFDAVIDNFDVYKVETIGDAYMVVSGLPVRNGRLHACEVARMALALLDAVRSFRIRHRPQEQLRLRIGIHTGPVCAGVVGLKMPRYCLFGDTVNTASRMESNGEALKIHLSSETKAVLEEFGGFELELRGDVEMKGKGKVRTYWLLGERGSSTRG
T1 sequence (P78324 whole entry, looked up, the tested form may be a part): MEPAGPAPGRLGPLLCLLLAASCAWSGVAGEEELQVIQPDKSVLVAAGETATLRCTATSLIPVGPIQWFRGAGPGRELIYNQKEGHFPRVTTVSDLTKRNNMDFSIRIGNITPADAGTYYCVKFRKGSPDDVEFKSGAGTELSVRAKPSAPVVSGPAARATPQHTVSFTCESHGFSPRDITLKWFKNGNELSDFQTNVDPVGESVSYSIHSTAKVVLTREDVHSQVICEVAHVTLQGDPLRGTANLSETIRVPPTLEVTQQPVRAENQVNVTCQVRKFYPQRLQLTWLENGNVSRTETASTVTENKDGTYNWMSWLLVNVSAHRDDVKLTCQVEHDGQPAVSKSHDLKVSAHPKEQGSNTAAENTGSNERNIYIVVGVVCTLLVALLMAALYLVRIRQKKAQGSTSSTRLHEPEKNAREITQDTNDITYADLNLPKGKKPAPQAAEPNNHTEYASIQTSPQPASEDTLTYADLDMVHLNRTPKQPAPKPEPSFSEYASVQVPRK
T1 sequence (Q08722 whole entry, looked up, the tested form may be a part): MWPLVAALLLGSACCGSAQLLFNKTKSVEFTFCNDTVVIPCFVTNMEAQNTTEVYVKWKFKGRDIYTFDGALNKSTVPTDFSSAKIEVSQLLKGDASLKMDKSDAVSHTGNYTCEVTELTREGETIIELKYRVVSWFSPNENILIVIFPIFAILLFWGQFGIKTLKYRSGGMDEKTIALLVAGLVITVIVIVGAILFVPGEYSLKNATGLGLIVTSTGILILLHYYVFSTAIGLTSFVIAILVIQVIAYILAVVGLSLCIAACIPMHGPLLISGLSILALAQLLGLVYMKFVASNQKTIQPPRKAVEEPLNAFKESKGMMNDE
Parathyroid hormone/parathyroid hormone-related peptide receptor (Homo sapiens), sequence (Q03431 whole entry, looked up): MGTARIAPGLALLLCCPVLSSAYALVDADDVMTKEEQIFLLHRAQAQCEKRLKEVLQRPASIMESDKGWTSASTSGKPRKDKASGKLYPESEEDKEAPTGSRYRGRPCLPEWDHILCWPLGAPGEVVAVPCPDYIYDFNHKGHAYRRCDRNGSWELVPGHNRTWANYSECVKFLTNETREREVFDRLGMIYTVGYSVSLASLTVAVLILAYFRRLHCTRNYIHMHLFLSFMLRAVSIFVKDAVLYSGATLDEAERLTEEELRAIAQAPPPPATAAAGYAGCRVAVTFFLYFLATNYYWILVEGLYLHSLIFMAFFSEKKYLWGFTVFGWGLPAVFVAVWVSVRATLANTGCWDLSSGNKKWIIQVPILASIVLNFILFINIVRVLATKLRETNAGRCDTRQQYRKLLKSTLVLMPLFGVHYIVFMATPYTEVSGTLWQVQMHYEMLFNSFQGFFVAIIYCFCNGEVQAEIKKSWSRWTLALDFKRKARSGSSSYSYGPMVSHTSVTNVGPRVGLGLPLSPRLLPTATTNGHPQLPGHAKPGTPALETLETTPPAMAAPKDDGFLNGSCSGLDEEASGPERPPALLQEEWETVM

CNC[C@H](O)c1cccc(O)c1
inactive: Potency [1] | Potency [2] | outcome [3] | Potency [4] | Potency [5] | outcome [6] | outcome [7] | Potency [8] | Potency [9] | outcome [10] | outcome [11] | Potency [12] | Potency [13]

NC(N)=NC(=O)c1nc(Cl)c(N)nc1N
active: Potency [5] 25.9 µM
inactive: Potency [1] | outcome [3] | Potency [4] | outcome [6] | Potency [8] | Potency [9] | outcome [11] | Potency [12]

C#Cc1cccc(Nc2ncnc3cc(OCCOC)c(OCCOC)cc23)c1
active: Potency [1] 20.9 µM | Potency [2] 0.141 µM | Potency [14] 8.33 µM | Potency [15] 16.6 µM | IC50 (viability decrease) [16] 7.43 µM
inactive: outcome [3] | Potency [17] | Potency [9]

Cc1cc2c(C(C)C)c(O)c(O)c(C=O)c2c(O)c1-c1c(C)cc2c(C(C)C)c(O)c(O)c(C=O)c2c1O
inactive: Potency [2] | outcome [3] | outcome [10] | outcome [18] | Potency [12]
active: Potency [1] 18.7 µM | IC50 (viability decrease) [16] 26.4 µM | Potency [5] 11.8 µM | Potency [13] 21.1 µM and 14.8 µM

OC(CN1CCC(Cc2ccc(F)cc2)CC1)c1ccc(Cl)cc1 (stereo not drawn)
inactive: Potency [1] | activity, negative = inhibition [2] 16.1% [at 9.21 µM] | outcome [3] | Potency [14] | Potency [15] | IC50 (viability decrease) [16] | Potency [5] | outcome [6] | Potency [8] | Potency [9] | outcome [10] | outcome [11] | Potency [12] | Potency [13]

NS(=O)(=O)c1cc2c(cc1Cl)NC=NS2(=O)=O
inactive: Potency [1] | outcome [3] | Potency [4] | Potency [5] | Potency [8] | Potency [9] | outcome [10] | outcome [11] | outcome [18] | Potency [12] | Potency [13]

Nc1ccc(S(=O)(=O)Nc2ccnn2-c2ccccc2)cc1
inactive: Potency [1] | outcome [3] | Potency [5] | outcome [6] | Potency [8] | Potency [9] | outcome [10] | outcome [11] | Potency [12] | Potency [13]

N[C@@H]1CONC1=O
inactive: Potency [1] | Potency [2] | outcome [3] | outcome [6] | Potency [8] | outcome [10] | outcome [11] | Potency [12] | Potency [13]

CC(C)NCC(O)COc1ccc(COCCOC(C)C)cc1 (stereo not drawn)
inactive: Potency [1] | outcome [3] | Potency [5] | outcome [6] | outcome [7] | Potency [8] | Potency [9] | outcome [10] | outcome [11] | Potency [12] | Potency [13]

Cc1[nH]c(=O)c(C#N)cc1-c1ccc2nccn2c1
inactive: Potency [1] | outcome [3] | Potency [14] | Potency [15] | IC50 (viability decrease) [16] | outcome [6] | Potency [8] | Potency [9] | outcome [10] | outcome [11] | Potency [12] | Potency [13]

O=c1n(CCCN2CCN(c3cccc(Cl)c3)CC2)nc2ccccn12
inactive: Potency [1] | outcome [3] | Potency [5] | outcome [6] | outcome [7] | Potency [8] | Potency [9] | outcome [10] | outcome [11] | Potency [12] | Potency [13]

O=C(O)COCCN1CCN(C(c2ccccc2)c2ccc(Cl)cc2)CC1 (stereo not drawn)
inactive: Potency [1] | outcome [3] | Potency [5] | outcome [6] | Potency [9] | outcome [10] | outcome [11] | outcome [18] | Potency [12] | Potency [13]
active: Potency [8] 13.1 µM

C1COC(NC(C2CC2)C2CC2)=N1
inactive: Potency [1] | outcome [3] | Potency [4] | Potency [5] | outcome [6] | Potency [8] | outcome [10] | outcome [11] | Potency [12] | Potency [13]

OC(CCN1CCCCC1)(c1ccccc1)C1CC2C=CC1C2 (stereo not drawn)
inactive: Potency [1] | outcome [3] | Potency [4] | Potency [5] | outcome [6] | Potency [8] | outcome [10] | outcome [11] | Potency [12] | Potency [13]

CCCCNc1cc(C(=O)O)cc(S(N)(=O)=O)c1Oc1ccccc1
inactive: Potency [1] | outcome [3] | Potency [5] | outcome [6] | Potency [8] | Potency [9] | outcome [19] | Potency [12] | Potency [13]

Nc1nc2[nH]cc(CCc3ccc(C(=O)N[C@@H](CCC(=O)O)C(=O)O)cc3)c2c(=O)[nH]1
inactive: outcome [3] | Potency [15] | Potency [13]
active: Potency [1] 0.662 µM | Potency [14] 0.662 µM | Potency [12] 4.66 µM

CCC(C)n1ncn(-c2ccc(N3CCN(c4ccc(OC[C@H]5CO[C@](Cn6cncn6)(c6ccc(Cl)cc6Cl)O5)cc4)CC3)cc2)c1=O (stereo partly drawn)
inactive: Potency [1] | outcome [3] | Potency [14] | Potency [17] | Potency [9] | Potency [12] | Potency [13]
active: IC50 (viability decrease) [16] 5.9 µM

CCc1ccc(CCOc2ccc(CC3SC(=O)NC3=O)cc2)nc1 (stereo not drawn)
inactive: Potency [1] | outcome [3] | Potency [14] | Potency [15] | Potency [5] | Potency [12] | Potency [13]

CCOC(=O)C1=C[C@]2(CC)CCCN3CCc4c(n1c1ccccc41)[C@@H]32
active: Potency [1] 18.7 µM | Potency [5] 26.4 µM
inactive: outcome [3] | outcome [6] | Potency [8] | Potency [9] | outcome [10] | outcome [11] | Potency [12] | Potency [13]
